Data from PubChem BioAssay AID1159580 (chemical genetic matrix, 2015).
In all, about 5,500 compounds went through this assay and about 2,000 (36%) were called active. Inconclusive results (about 18%) are left out. No stated cut-off is given here; in the data, active means normalized growth mostly below about 0.91 (no sharp cut-off); inconclusive means no clear call, values can overlap the other calls; inactive means mostly above about 0.92. Some of the results follow.

Assay: chemical genetic growth profiling, strain panel (AID 1159580);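 further: tested at 20 µM; growth read once vehicle control cultures reached saturation at 30 °C; 1 = growth at the plate median or of vehicle wells; lower values mean less growth of the strain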
Settings: S. cerevisiae deletion strains, growth OD
[1] = locus YAR019C, strain CDC15, hits give low values
[2] = locus YBL105C, strain PKC1, hits give low values
[3] = locus YBR135W, strain CKS1, hits give low values
[4] = locus YBR136W, strain MEC1, hits give low values
[5] = locus YBR160W, strain CDC28, hits give low values
[6] = locus YDL017W, strain CDC7, hits give low values
[7] = locus YDL028C, strain MPS1, hits give low values
[8] = locus YDL101C, strain DUN1, hits give low values
[9] = locus YDL108W, strain KIN28, hits give low values
[10] = locus YDL132W, strain cdc53, hits give low values
[11] = locus YDL214C, strain PRR2, hits give low values
[12] = locus YDR052C, strain DBF4, hits give low values
[13] = locus YDR054C, strain cdc34, hits give low values
[14] = locus YDR226W, strain ADK1, hits give low values
[15] = locus YDR477W, strain SNF1, hits give low values
[16] = locus YER123W, strain YCK3, hits give low values
[17] = locus YER133W, strain GLC7, hits give low values
[18] = locus YFL009W, strain cdc4, hits give low values
[19] = locus YFL029C, strain CAK1, hits give low values
[20] = locus YFR003C, strain YPI1, hits give low values
[21] = locus YFR019W, strain FAB1, hits give low values
[22] = locus YFR028C, strain CDC14, hits give low values
[23] = locus YGR040W, strain KSS1, hits give low values
[24] = locus YGR052W, strain FMP48, hits give low values
[25] = locus YGR092W, strain DBF2, hits give low values
[26] = locus YHR030C, strain SLT2, hits give low values
[27] = locus YHR079C, strain IRE1, hits give low values
[28] = locus YHR082C, strain KSP1, hits give low values
[29] = locus YHR205W, strain SCH9, hits give low values
[30] = locus YIL147C, strain SLN1, hits give low values
[31] = locus YJL095W, strain BCK1, hits give low values
[32] = locus YJL128C, strain PBS2, hits give low values
[33] = locus YJL157C, strain FAR1, hits give low values
[34] = locus YJR016C, strain ILV3, hits give low values
[35] = locus YJR066W, strain TOR1 (second series), hits give low values
[36] = locus YJR066W, strain TOR1, hits give low values
[37] = locus YKL048C, strain ELM1, hits give low values
[38] = locus YKL067W, strain YNK1, hits give low values
[39] = locus YKL101W, strain HSL1, hits give low values
[40] = locus YKL193C, strain SDS22, hits give low values
[41] = locus YKL203C, strain TOR2, hits give low values
[42] = locus YLR113W, strain HOG1, hits give low values
[43] = locus YLR133W, strain CKI1, hits give low values
[44] = locus YLR403W, strain SFP1, hits give low values
[45] = locus YML070W, strain DAK1, hits give low values
[46] = locus YMR001C, strain CDC5, hits give low values
[47] = locus YMR205C, strain PFK2 (second series), hits give low values
[48] = locus YMR277W, strain FCP1, hits give low values
[49] = locus YNL006W, strain LST8, hits give low values
[50] = locus YNL020C, strain ARK1, hits give low values
[51] = locus YNL161W, strain CBK1, hits give low values
[52] = locus YNL183C, strain NPR1, hits give low values
[53] = locus YNL207W, strain RIO2, hits give low values
[54] = locus YNL222W, strain SSU72, hits give low values
[55] = locus YNL307C, strain MCK1 (second series), hits give low values
[56] = locus YOL078W, strain AVO1, hits give low values
[57] = locus YOL136C, strain PFK27, hits give low values
[58] = locus YOR061W, strain CKA2, hits give low values
[59] = locus YOR119C, strain RIO1, hits give low values
[60] = locus YOR231W, strain MKK1, hits give low values
[61] = locus YOR329C, strain SCD5, hits give low values
[62] = locus YPL031C, strain PHO85, hits give low values
[63] = locus YPL153C, strain RAD53, hits give low values
[64] = locus YPL204W, strain HRR25, hits give low values
[65] = locus YPL209C, strain IPL1, hits give low values
[66] = locus YPL256C, strain CLN2, hits give low values
[67] = locus YPR025C, strain CCL1, hits give low values
[68] = locus YPR106W, strain ISR1, hits give low values
[69] = locus YPR111W, strain DBF20, hits give low values
[70] = strain NNK1, hits give low values
[71] = strain TSCII, hits give low values

Measured: normalized growth

Cc1nn(Cc2cccc(C(=O)Nc3ccc(Cl)cc3)c2)c(C)c1Br
inactive: [1] 0.99 | [2] 0.976 | [3] 0.986 | [4] 0.976 | [5] 0.979 | [6] 0.985 | [7] 0.978 | [8] 0.981 | [9] 0.979 | [10] 0.976 | [11] 0.96 | [12] 0.986 | [13] 0.975 | [14] 0.978 | [15] 0.959 | [16] 0.946 | [17] 0.953 | [18] 0.978 | [19] 0.982 | [20] 0.977 | [21] 0.977 | [22] 0.981 | [23] 0.965 | [24] 1.01 | [25] 0.987 | [26] 1.1 | [27] 1.11 | [28] 1.06 | [29] 1.01 | [30] 0.978 | [31] 1 | [32] 0.952 | [33] 0.968 | [34] 0.985 | [35] 0.978 | [36] 1.06 | [37] 0.961 | [38] 0.965 | [39] 0.955 | [40] 0.975 | [41] 1.04 | [42] 0.923 | [43] 0.967 | [44] 0.99 | [45] 0.954 | [46] 0.979 | [47] 0.965 | [48] 0.98 | [49] 0.994 | [50] 0.965 | [51] 0.987 | [52] 1.04 | [53] 0.978 | [54] 0.981 | [55] 1 | [56] 0.973 | [57] 0.92 | [58] 0.96 | [59] 1.02 | [60] 0.968 | [61] 0.987 | [62] 0.963 | [63] 0.957 | [64] 0.935 | [65] 0.981 | [66] 1 | [67] 0.974 | [68] 0.982 | [69] 0.97 | [70] 0.982 | [71] 0.981

Cc1cc(C(=O)Nc2ccc(Cl)cc2)nn1C(C)(C)C
active: [42] 0.801 | [66] 0.817
inactive: [1] 0.985 | [2] 1 | [3] 0.995 | [4] 1 | [5] 0.99 | [6] 0.995 | [7] 1.01 | [8] 0.984 | [9] 0.993 | [10] 0.989 | [11] 0.967 | [12] 1 | [13] 0.984 | [14] 0.987 | [15] 0.973 | [16] 0.955 | [17] 0.97 | [18] 0.989 | [19] 0.984 | [20] 1 | [21] 0.992 | [22] 1 | [23] 0.978 | [24] 0.958 | [25] 0.982 | [26] 1.08 | [27] 0.866 | [28] 1.15 | [29] 0.951 | [30] 0.998 | [31] 0.849 | [32] 0.942 | [33] 0.973 | [34] 0.984 | [35] 0.962 | [36] 1.11 | [37] 0.983 | [38] 0.976 | [39] 0.975 | [40] 0.993 | [41] 1.05 | [43] 0.967 | [44] 0.956 | [45] 0.958 | [46] 1 | [47] 0.966 | [48] 0.975 | [49] 0.992 | [50] 0.964 | [51] 0.986 | [52] 0.893 | [53] 0.998 | [54] 0.992 | [55] 0.977 | [56] 0.985 | [57] 0.96 | [58] 0.977 | [59] 1.02 | [60] 0.877 | [61] 1 | [62] 0.982 | [63] 0.957 | [64] 0.962 | [65] 1 | [67] 0.999 | [68] 0.979 | [69] 0.978 | [70] 0.984 | [71] 0.985
